Reference: PubChem BioAssay AID488890 (Southern Research Specialized Biocontainment Screening …, 2010)
In all, about 320,000 compounds went through this assay and about 1,300 (0.41%) were called active. Not shown: some 3% with an inconclusive outcome. No rule for the calls is given here. These entries were drawn from the full list. Potency and affinity values are given separately.

assay: growth inhibition of non-replicating M. tuberculosis (AID 488890); conditions: Mycobacterium tuberculosis non-replicating, at 25 µM, stronger effect = higher value;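 also: plate controls were DMSO cells for no effect and high antibiotic wells for full effect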

Point of comparison: `COc1ccc(C(C)C)cc1S(=O)(=O)NCC1CCCO1` (centres undefined), inhibition 16%. Against it:
- Cc1cc(Nc2nc3ccccc3nc2Cl)n(-c2ccccc2)n1 — lower, 8.46%
- CC(C)(C)NC(=S)NCc1ccco1 — lower, -18.9%
- CC(C)(O)C(=O)NNC(=S)NCc1ccco1 — lower, -2.82%
- COc1ccc(/C=N/NC(=O)c2cccs2)c2ccccc12 — higher, 76.3%
- CCOC(=O)CCCNC(=O)COC(=O)c1cc(C)cc(C)c1 — lower, -5.81%
- CCOC(=O)CCCNC(=O)COC(=O)c1ccc(O)cc1 — lower, -2.65%
- COc1ccc(S(=O)(=O)NCC2CCCN(Cc3ccc(C)o3)C2)cc1 (centres undefined) — lower, 8.61%
- COc1ccc(C(=O)N2CCN(CCNC(=O)C(=O)Nc3ccc(F)cc3)CC2)cc1OC — lower, -5.42%
- CC(C)NCC(=O)C12CC3CC(CC(C3)C1)C2 — lower, -12.5%
- COc1ccc(C(=O)COC(=O)CCc2nc3ccccc3[nH]c2=O)cc1Br — lower, 5.73%
- COC1CCCN(C(=O)c2ccc3oc(Cc4ccc(Cl)cc4)nc3c2)C1 (centres undefined) — higher, 23.6%
- CCN(CC)c1ccc(CNCc2cccs2)cc1 — lower, 6.27%
- O=C(COc1ccccc1)NNC(=O)c1cc2ccccc2oc1=O — lower, 10.5%
- Cc1ccc(C(C)NC(=O)c2ccco2)cc1C (centres undefined) — higher, 71.1%
- CC(=O)OCCNC(=O)c1cc2ccccc2oc1=O — lower, -10.9%
- COc1cccc2cc(C(=O)NC(C)c3ccccc3)c(=O)oc12 (centres undefined) — higher, 26.4%
- CC(NC(=O)c1cc(Br)ccc1Cl)c1ccccc1 (centres undefined) — lower, 0.91%
- Cc1cc(C)cc(OCC(=O)NNC(=O)c2cc3ccccc3o2)c1 — lower, -4.01%
- COc1ccc2oc(=O)c(C(=O)NC(C)c3ccccc3)cc2c1 (centres undefined) — higher, 16.5%
- CC(NC(=O)c1cc(Br)ccc1Br)c1ccccc1 (centres undefined) — lower, -17.5%
- Cc1ccccc1CS(=O)(=O)CCC(=O)NCCCN1CCOCC1 — lower, -2.86%
- CCN(CC)CCNC(=O)c1ccc(NC(=O)c2cc(-c3ccco3)nc3ccccc23)cc1 — lower, 4.2%
- O=C(CCc1ccccc1)Nc1cc(NC(=O)CCc2ccccc2)cc(C(=O)O)c1 — lower, -12.7%
- COc1ccc(C(=O)Nc2ccccc2NC(=O)c2ccc(OC)cc2)cc1 — lower, -3.72%
- COc1ccc(-c2nc(-c3cccs3)no2)cc1 — higher, 24.2%
- COc1ccc(/C=N/c2nc3ccccc3n2CCN2CCCCC2)cc1OC — lower, 4.24%
- Cc1ccc(S(=O)(=O)N2CCOC2CNC(=O)C(=O)NCCN(C)C)cc1 (centres undefined) — lower, -4.76%
- CCN(C(=O)COC(=O)c1ccc(Cl)cc1N)C1CCCCC1 — higher, 30.8%
- O=c1c2cc([N+](=O)[O-])cc([N+](=O)[O-])c2[nH]n1-c1ccccc1 — lower, 5.65%
- COc1ccc(CNC(=O)C/C(C)=N/NC(=O)COc2cccc(C)c2)cc1 — lower, -10.6%
- CC(=NNC(=O)COc1cccc(C)c1)c1cccnc1 — lower, 2.36%
- O=S(=O)(Nc1c(O)ccc2ccccc12)c1ccc(F)cc1 — lower, -1.3%
- O=S(=O)(Nc1ccc2c3c(cccc13)CC2)c1ccc(F)cc1 — higher, 21.3%
- O=C(COc1ccc(Br)cc1)Nc1ccccc1N1CCCC1 — higher, 26.6%
- CCn1c(CNC(=O)c2ccccc2)nc2ccccc21 — lower, 2.98%
- O=C(Nc1nc2ccccc2n1Cc1ccccc1)c1ccc(COc2ccccc2[N+](=O)[O-])o1 — lower, -4.43%
- CCn1c(NC(=O)Nc2ccccc2OC)nc2ccccc21 — higher, 43%
- CN(C)CCCn1c(NC(=O)C2CCCCC2)nc2ccccc21 — higher, 24.1%
- CCn1c(NC(=S)Nc2ccccc2)nc2ccccc21 — higher, 57.9%
- CCn1c(NC2CCCCC2)nc2ccccc21 — lower, 8.52%
- CCn1c(-c2nonc2NC(=O)c2ccccc2)nc2ccccc21 — lower, 3.27%
- CCn1c(NC(=O)c2ccc(COc3ccc(C)cc3[N+](=O)[O-])o2)nc2ccccc21 — lower, 14%
- COc1ccc(C(C)(C)NC(=O)C2CCC(=O)N(C3CCCC3)C2)cc1OC (centres undefined) — lower, 1.54%
- O=C(O)c1cc(-c2ccc(Cl)cc2)n(-c2ccc(Cl)cc2)n1 — higher, 28.3%
- O=C(COC(=O)c1ccc(OC(F)F)cc1)Nc1cccc(S(=O)(=O)NC2=NCCC2)c1 — lower, -15.4%
- CN(C)S(=O)(=O)N1CCC(Oc2ccc(C(=O)N3C[C@H]4CC[C@H]3C4)cc2)CC1 — lower, -6.7%
- O=C(CCS(=O)(=O)Cc1ccccc1)NCC1CCCO1 (centres undefined) — lower, -2.41%
- CNC(=O)n1cc(C)c(-c2cccs2)n1 — lower, 3.54%
- O=C(NCc1cccnc1)C1CCC(CNS(=O)(=O)c2cccc3nsnc23)CC1 (centres undefined) — lower, -1.6%
- CCOc1cc(S(=O)(=O)NC2CCCCC2)ccc1F — higher, 22.4%
- C=CCn1c(SCC(=O)Nc2ccc(C(=O)O)cc2)nc2scc(-c3ccccc3)c2c1=O — lower, 6.43%
- O=C(Nc1nc2ccccc2n1CCN1CCOCC1)c1ccccc1 — higher, 78.5%
- Cn1c(CCNC(=O)c2ccccc2)nc2ccccc21 — lower, -11.6%
- Cn1c(NC(=O)c2cccnc2)nc2ccccc21 — higher, 74.7%
- CCn1c(/C=N/Nc2ccc(C(=O)O)cc2)nc2ccccc21 — lower, 5.68%
- CCCn1c(CNC(=O)c2ccccc2)nc2ccccc21 — lower, 1.31%
- CCn1c(C)nc2cc(C(=O)N/N=C/c3ccc(OC)cc3)ccc21 — lower, -1.99%
- Cc1ccc(-n2nc3c(=O)n(CCCC(=O)NCc4ccc(Cl)cc4)nc(C)c3c2C)cc1 — higher, 52.4%
- Cc1ccc(C(C(=O)NC2CCCC2)N(C(=O)c2csnn2)c2ccccc2)o1 (centres undefined) — lower, 9.58%
- O=[N+]([O-])c1cccc(/C=N\N2CCN(Cc3ccccc3Cl)CC2)c1 — lower, -2.97%
- O=C(COc1ccc(Br)cc1)N1CCC(c2ccccc2)C1 (centres undefined) — higher, 68%
- COC(=O)C1(C)CN(S(=O)(=O)c2ccc(C)cc2)c2cc(OC)ccc2C1=O (centres undefined) — higher, 35.5%
- Cc1cc(Sc2ccc([N+](=O)[O-])cn2)ccc1Br — lower, 12.1%
- O=[N+]([O-])c1ccc(Oc2cccc(C(F)(F)F)c2)nc1 — higher, 65.4%
- CC1=NCCN1S(=O)(=O)c1ccc(Br)c(C)c1 — lower, 1.05%
- O=S(=O)(c1cccc(C(F)(F)F)c1)c1ccc(O)cn1 — lower, 0.61%
- CCOc1ccc(CCNC(=O)COC(=O)Cn2cnc3ccccc3c2=O)cc1OCC — higher, 18.2%
- COc1ccccc1CNC(=O)COC(=O)COc1ccccc1Cc1ccccc1 — higher, 25.1%
- O=C(Nc1cccc(-n2cnnn2)c1)c1ccoc1COc1ccc(Cl)cc1 — lower, 5.71%
- CSc1ccccc1C(=O)C1CCCN(S(=O)(=O)c2c(C)noc2C)C1 (centres undefined) — lower, -0.64%
- c1ccc(Nc2c(-c3ccco3)nc3ccccn23)cc1 — higher, 43.1%
- Cc1ccc(Nc2c(-c3ccco3)nc3ccccn23)cc1 — higher, 43.3%
- CCOc1ccc(S(=O)(=O)N(CC(=O)NCc2cccnc2)c2ccc(F)cc2)cc1 — lower, 1.08%
- CCN(C[C@H]1N[C@@](CC)(C(=O)OC)[C@H]2C(=O)N(C)C(=O)[C@@H]12)C(=O)Nc1ccc(C)cc1 — lower, 3.1%
- O=C(O)C1CC(=O)N(c2ccc3c(c2)OCCO3)C1 (centres undefined) — lower, -10.2%
- O=C1c2ccccc2NC(c2ccc3c(c2)OCCO3)N1c1ccc2c(c1)OCCO2 (centres undefined) — higher, 29.3%
- CN1CCN(c2ccc(CNC(=O)c3ccc4c(c3)OCCO4)cc2)CC1 — lower, -0.49%
- Cc1cc(Cl)ccc1NC(=O)COC(=O)c1nc2nccc(C)n2n1 — lower, -0.03%
- O=C(CCN1CCOCC1)c1ccccc1 — higher, 75.5%
- O=C(NCCN1CCOCC1)c1ccc(Cl)cc1 — lower, -1.14%
- COc1cc2c(cc1OC)CN(C(=O)CCC(=O)c1ccc(F)cc1)CC2 — higher, 19.6%
- CC(CN1CCCC1)OC(=O)c1ccc(Br)cc1 (centres undefined) — lower, -10.6%
- COc1cc2c(cc1OC)CN(CCOc1ccc(Br)cc1)CC2 — higher, 17.6%
- O=C(CN1CCOCC1)c1ccc(Br)cc1 — higher, 61.8%
- CC(CN1CCOCC1)OC(=O)c1ccccc1 (centres undefined) — lower, -8.24%
- O=C(NCCCN1CCOCC1)c1ccc(Br)cc1 — higher, 17.1%
- O=C(CCc1ccccc1)Nc1ccccc1F — higher, 18.9%
- COc1ccccc1N(C(=O)CNC(=O)c1ccco1)C(C(=O)NC1CCCC1)c1ccncc1 (centres undefined) — lower, 2.47%
- CSc1cccc(NC(=O)CCNS(=O)(=O)c2ccc3[nH]c(=O)oc3c2)c1 — lower, -8.71%
- O=C(NCCCN1CCOCC1)c1cc2c([nH]c3ccccc32)c(-c2cccc(Br)c2)n1 — higher, 77.1%
- CN=C1S/C(=C/c2cn(CC(=O)OC)c3ccccc23)C(=O)N1C — higher, 47.1%
- O=C(O)C1CC(=O)N(CCOc2ccccc2)C1 (centres undefined) — lower, -0.16%
- CC1CCC(NC(=O)CCNC(=O)c2ccc(Br)cc2)CC1 (centres undefined) — higher, 67.6%
- Cn1cnnc1Sc1ccc(C(=O)NCCC23CC4CC(CC(C4)C2)C3)cc1[N+](=O)[O-] — higher, 33.9%
- CC1CCCN(CCC(=O)Nc2ccc(Br)cc2)C1 (centres undefined) — lower, 10.6%
- CC1CCCN(CCOc2ccc(Br)cc2)C1 (centres undefined) — higher, 16.9%
- COc1ccc(OC)c2c1CC(C)(C)NC2=O — lower, -28.9%
- COc1ccc(/C=C2/SC(=S)N(CCCC(=O)Nc3ccc(O)cc3)C2=O)cc1 — higher, 71.1%
- COc1ccc(/C=C2\SC(=S)N(CCCC(=O)Nc3ccc(O)cc3)C2=O)cc1 — higher, 53.3%
- Cc1ccc(S(=O)(=O)CCC(=O)Oc2ccc3c(C)cc(=O)oc3c2)cc1 — lower, 6.87%
- CC(C)CNC(=O)N1c2ccccc2Sc2ccccc21 — higher, 30.4%
- N=c1c(S(=O)(=O)c2ccc(Cl)cc2)cc2c(=O)n3ccccc3nc2n1CCc1ccccc1 — higher, 16.6%
- Cc1ccc(C)c(OCCCN2CCCC2)c1 — lower, -3.13%
- Brc1ccc(/C=N/Nc2nc3ccccc3o2)cc1 — lower, 0.82%
- Oc1ccc(/C=N/Nc2ncc(Br)cn2)c(O)c1 — higher, 57.8%
- Oc1ccc(Br)cc1/C=N/Nc1ncc(-c2ccccc2)cn1 — lower, 1.56%
- Fc1ccccc1/C=N/Nc1nc2ccccc2o1 — lower, 14.1%
- Clc1cc(Cl)cc(NC2=NCCS2)c1 — lower, 5.95%
- COc1ccc(S(=O)(=O)n2oc(=O)cc2-c2ccccc2)cc1OC — lower, -6.84%
- Cc1occc1C(=O)NC1CCCc2ccccc21 (centres undefined) — lower, 3.75%
- Cc1ccc(NC(=O)COc2ncnc3sccc23)cc1S(=O)(=O)N(C)C — lower, 7.74%
- Cc1c(C#N)c2ccccc2n1C — lower, -15.1%
- COc1ccc(N2CC(C(=O)OCC(=O)c3ccc(C)cc3)CC2=O)cc1 (centres undefined) — higher, 23.6%
- COC(=O)C1CC(=O)N(c2ccc(C)cc2)C1 (centres undefined) — higher, 24.5%
- O=C(O)C1CC(=O)N(c2ccc(OCc3ccccc3Cl)cc2)C1 (centres undefined) — higher, 31.4%
- COc1cccc(COC(=O)C2CC(=O)N(Cc3ccc(C)cc3)C2)c1OC (centres undefined) — higher, 76.5%
- O=C(OCc1ccccc1Cl)C1CC(=O)N(Cc2ccco2)C1 (centres undefined) — lower, 12.3%
- NC(=O)C1CC(=O)N(c2ccc(OCc3ccccc3Cl)cc2)C1 (centres undefined) — higher, 58.3%
